23 targets from the supplement of paper PMC11001985 can be followed below.

Sequence of UniProt P05556 (P05556 whole entry): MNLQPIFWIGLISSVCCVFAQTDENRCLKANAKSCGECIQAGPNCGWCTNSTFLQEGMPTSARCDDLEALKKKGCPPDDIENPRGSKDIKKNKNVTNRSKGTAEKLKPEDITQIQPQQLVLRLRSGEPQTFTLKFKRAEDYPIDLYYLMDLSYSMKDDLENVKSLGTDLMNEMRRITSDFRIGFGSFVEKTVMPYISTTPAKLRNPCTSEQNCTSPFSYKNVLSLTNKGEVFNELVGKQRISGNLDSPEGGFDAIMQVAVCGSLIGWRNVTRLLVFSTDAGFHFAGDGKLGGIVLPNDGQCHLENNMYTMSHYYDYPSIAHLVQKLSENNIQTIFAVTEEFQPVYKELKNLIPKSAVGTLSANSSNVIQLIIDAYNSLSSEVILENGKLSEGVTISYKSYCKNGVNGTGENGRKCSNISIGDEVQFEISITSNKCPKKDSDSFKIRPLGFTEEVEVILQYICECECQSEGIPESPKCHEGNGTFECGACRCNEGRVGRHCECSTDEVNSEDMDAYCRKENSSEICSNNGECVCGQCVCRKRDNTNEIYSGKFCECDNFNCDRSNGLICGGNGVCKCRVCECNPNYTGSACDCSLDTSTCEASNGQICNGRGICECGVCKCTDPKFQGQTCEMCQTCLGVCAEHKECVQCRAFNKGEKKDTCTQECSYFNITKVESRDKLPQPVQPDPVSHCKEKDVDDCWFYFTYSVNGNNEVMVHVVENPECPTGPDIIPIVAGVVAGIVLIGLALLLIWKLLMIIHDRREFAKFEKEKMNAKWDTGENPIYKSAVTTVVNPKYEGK
Sequence of UniProt P48960 (P48960 whole entry): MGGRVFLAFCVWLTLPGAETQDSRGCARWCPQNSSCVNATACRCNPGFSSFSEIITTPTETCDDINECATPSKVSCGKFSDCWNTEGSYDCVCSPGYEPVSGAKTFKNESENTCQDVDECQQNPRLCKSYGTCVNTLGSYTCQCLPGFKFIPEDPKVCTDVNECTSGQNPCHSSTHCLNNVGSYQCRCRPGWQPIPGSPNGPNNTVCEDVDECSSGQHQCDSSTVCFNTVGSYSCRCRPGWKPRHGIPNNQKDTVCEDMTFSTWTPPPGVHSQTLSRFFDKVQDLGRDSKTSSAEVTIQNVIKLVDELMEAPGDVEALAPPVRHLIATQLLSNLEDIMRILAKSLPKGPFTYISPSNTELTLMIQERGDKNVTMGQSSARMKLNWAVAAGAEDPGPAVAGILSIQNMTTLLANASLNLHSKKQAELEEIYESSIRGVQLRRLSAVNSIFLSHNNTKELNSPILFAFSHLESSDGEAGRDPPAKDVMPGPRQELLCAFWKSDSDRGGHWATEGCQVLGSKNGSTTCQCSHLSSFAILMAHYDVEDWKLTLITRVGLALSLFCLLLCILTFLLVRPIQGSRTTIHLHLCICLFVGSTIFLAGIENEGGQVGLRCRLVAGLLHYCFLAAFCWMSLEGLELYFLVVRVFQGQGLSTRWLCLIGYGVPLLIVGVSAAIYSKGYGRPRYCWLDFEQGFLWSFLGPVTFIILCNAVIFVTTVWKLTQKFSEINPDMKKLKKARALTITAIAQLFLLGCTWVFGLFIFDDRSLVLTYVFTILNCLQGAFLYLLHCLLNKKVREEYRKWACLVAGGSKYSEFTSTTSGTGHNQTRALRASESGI
Sequence of UniProt P07942 (P07942 whole entry): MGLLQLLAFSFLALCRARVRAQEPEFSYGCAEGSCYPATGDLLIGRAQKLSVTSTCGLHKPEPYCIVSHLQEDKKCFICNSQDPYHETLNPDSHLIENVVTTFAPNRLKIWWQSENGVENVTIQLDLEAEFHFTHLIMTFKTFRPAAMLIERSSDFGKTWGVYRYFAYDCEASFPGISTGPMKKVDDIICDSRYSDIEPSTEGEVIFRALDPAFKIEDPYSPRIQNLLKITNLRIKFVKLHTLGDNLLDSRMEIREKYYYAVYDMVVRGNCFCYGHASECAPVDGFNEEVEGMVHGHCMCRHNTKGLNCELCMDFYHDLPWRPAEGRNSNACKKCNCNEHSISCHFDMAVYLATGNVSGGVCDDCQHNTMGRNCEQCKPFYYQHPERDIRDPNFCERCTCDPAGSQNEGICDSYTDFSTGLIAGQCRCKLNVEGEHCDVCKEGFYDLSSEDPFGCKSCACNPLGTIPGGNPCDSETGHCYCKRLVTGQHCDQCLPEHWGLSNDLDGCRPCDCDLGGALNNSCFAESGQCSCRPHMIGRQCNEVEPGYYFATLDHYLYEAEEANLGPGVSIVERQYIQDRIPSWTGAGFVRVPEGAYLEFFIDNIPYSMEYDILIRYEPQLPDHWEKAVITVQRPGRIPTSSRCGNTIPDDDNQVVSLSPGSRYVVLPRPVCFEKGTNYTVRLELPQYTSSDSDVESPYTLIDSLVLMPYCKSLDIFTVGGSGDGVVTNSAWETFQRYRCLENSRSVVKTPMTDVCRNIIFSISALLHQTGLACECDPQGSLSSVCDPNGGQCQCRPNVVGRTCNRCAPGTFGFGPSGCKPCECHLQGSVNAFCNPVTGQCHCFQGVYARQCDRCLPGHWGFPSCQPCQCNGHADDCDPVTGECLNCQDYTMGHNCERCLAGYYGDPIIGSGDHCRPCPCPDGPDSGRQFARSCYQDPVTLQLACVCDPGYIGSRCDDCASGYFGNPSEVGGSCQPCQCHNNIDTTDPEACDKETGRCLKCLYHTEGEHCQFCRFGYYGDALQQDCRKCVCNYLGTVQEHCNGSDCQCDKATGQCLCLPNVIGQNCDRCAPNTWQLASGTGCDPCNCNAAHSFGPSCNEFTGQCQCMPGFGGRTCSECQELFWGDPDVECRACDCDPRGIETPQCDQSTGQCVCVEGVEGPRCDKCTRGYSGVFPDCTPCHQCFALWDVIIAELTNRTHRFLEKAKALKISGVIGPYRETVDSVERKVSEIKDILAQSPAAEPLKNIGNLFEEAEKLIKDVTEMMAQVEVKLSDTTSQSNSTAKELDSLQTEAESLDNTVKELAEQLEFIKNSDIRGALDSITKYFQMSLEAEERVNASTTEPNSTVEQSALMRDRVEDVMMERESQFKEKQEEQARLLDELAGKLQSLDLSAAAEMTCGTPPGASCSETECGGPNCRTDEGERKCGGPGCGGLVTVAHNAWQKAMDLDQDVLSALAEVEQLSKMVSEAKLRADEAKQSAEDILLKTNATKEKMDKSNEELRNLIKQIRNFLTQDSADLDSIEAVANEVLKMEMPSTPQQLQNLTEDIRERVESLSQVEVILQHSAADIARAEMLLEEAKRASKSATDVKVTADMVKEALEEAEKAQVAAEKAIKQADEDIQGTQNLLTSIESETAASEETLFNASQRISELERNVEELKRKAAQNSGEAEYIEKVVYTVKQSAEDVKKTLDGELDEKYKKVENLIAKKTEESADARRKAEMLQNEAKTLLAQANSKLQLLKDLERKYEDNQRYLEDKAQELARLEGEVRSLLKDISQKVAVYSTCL
Sequence of UniProt O60568 (O60568 whole entry): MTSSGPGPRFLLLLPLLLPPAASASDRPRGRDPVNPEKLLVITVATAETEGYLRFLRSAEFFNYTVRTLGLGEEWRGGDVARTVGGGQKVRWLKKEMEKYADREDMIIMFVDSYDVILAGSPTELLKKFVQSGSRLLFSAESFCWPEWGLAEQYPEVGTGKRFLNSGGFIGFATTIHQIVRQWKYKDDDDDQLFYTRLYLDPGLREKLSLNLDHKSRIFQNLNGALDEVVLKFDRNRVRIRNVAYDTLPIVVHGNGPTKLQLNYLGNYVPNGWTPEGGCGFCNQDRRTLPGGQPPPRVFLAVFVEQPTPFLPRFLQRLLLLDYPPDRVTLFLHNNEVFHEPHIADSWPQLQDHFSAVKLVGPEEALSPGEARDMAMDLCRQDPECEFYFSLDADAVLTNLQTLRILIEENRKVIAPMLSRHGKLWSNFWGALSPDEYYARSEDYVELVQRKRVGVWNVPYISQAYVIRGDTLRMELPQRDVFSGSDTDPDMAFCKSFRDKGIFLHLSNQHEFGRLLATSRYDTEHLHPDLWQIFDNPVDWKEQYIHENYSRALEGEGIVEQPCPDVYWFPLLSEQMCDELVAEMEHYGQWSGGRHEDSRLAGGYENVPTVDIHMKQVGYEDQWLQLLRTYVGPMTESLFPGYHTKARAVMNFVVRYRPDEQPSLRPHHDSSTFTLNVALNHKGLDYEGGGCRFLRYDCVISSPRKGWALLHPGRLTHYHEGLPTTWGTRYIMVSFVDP
Sequence of UniProt P25705 (P25705 whole entry): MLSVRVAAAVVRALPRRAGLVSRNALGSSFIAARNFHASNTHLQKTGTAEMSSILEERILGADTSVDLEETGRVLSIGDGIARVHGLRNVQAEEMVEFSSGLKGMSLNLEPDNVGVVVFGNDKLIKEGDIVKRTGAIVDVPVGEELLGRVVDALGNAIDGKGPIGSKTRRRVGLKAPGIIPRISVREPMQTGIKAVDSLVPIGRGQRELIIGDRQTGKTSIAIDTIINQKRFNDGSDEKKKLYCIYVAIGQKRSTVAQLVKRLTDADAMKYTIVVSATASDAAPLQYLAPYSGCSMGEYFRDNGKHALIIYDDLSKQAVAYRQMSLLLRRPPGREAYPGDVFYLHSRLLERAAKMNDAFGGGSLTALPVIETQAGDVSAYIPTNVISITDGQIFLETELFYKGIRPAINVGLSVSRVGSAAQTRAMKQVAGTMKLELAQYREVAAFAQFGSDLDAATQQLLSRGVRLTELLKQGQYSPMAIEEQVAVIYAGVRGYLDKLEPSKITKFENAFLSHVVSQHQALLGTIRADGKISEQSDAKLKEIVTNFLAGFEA
Sequence of UniProt Q03405 (Q03405 whole entry): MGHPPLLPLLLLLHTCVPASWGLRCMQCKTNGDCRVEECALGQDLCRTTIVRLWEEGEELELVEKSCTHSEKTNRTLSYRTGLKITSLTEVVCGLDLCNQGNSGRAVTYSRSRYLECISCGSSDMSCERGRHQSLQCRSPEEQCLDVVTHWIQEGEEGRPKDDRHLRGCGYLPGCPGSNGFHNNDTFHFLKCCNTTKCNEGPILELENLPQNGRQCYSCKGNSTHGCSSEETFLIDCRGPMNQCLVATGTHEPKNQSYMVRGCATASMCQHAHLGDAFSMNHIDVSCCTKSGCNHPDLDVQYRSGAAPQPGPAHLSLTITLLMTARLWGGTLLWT

Compound in this assay: C#CCNC(=O)CCSSCCC(=O)NCCc1ccc(C=O)c(C=O)c1
Description: lysine labeling ratio R10:1 (500 µM / 50 µM probe), SILAC-ABPP in living cells; higher = lower intrinsic lysine reactivity toward the probe, active = 2 or less. As to conditions: HeLa; probe concentrations 500 vs 50 µM. Put shortly: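 Living SILAC light and heavy HeLa cells in PBS at room temperature were treated with an alkyne-tagged, disulfide-linked lysine probe at 50 µM or 500 µM, with forward and reverse label swaps. The mixed lysates were clicked to biotin-azide, digested with trypsin, captured on neutravidin, released with DTT, alkylated and run by LC-MS/MS on a TIMS-TOF Pro. R for each lysine is the filtered median high-probe/low-probe MS1 peptide ratio, taken again as the median over forward and reverse replicates. Any value above 20 is set to 20.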
With “PLOD3 (lysine site: K89) (UniProt O60568)”, the “lysine labeling ratio R10:1” value was 5.28 (inactive). The result for “PTBP1 (lysine site: K271) (UniProt P26599)” reads 2.72 (inactive); that for “ROBO1 (lysine site: K297) (UniProt Q9Y6N7)”, 3.3 (inactive); that for “ITGAV (lysine site: K360) (UniProt P06756)”, 1.23 (active). The result for “FRAS1 (lysine site: K2521) (UniProt Q86XX4)” reads 2.03 (inactive).

As to “COL5A1 (lysine site: K57) (UniProt P20908)”, the “lysine labeling ratio R10:1” value was 1.11 (active). The result for “XRCC5 (lysine site: K481) (UniProt P13010)” reads 1.45 (active). With UniProt P25705 (lysine site: K167) the figure was 2.05 (inactive); with “IGF2R (lysine site: K1285) (UniProt P11717)”, 0.936 (active).

Regarding “CD97 (lysine site: K422) (UniProt P48960)”, the “lysine labeling ratio R10:1” value was 2.07 (inactive). With “LAMB1 (lysine site: K1505) (UniProt P07942)” the figure was 3.69 (inactive).

On to “RARS (lysine site: K471) (UniProt P54136)”, for which the “lysine labeling ratio R10:1” value was 2.85 (inactive). The result for UniProt Q15149 (lysine site: K2706) reads 3.69 (inactive); that for “ITGB1 (lysine site: K202) (UniProt P05556)”, 4.2 (inactive). With UniProt Q9H336 (lysine site: K304) the figure was 2.33 (inactive); with “NSUN2 (lysine site: K257) (UniProt Q08J23)”, 1.71 (active).

Turning to UniProt P61513 (lysine site: K13), the “lysine labeling ratio R10:1” value was 1.64 (active). With “RPL5 (lysine site: K178) (UniProt P46777)” the figure was 4.17 (inactive); with “ITGB1 (lysine site: K93) (UniProt P05556)”, 2.06 (inactive); with “TGFBI (lysine site: K53) (UniProt Q15582)”, 1.28 (active). With “NECTIN3 (lysine site: K249) (UniProt Q9NQS3)” the figure was 5.88 (inactive). Consider “ECE1 (lysine site: K197) (UniProt P42892)”, for which the “lysine labeling ratio R10:1” value is 2.89 (inactive). With “PLAUR (lysine site: K29) (UniProt Q03405)” the figure was 3.61 (inactive).
